Screens: PubChem BioAssay, National Center for Advancing Translational Sciences (NCATS)
Hits are enriched below; roughly 2.8% of the tested compounds scored in any of these assays.
Pol kappa inh: blocks human DNA polymerase kappa activity; 400,000 tested, 0.53% active; AID 588579; Potency, µM (highest dose often 107 µM), for the others: at the highest dose activity, negative = inhibition, usual class: inhibitors; purified Pol kappa, fluorescent DNA synthesis assay, 10 min; also: potency is read from the fitted curve at half-maximal effect; % is scaled to controls: 0 for no effect and ±100 for the full control effect
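Kinetic fluorescence readout at 0 and 10 min followed reaction start with substrate at 50 nM final. Beforehand, enzyme (10 nM Pol kappa) stood 15 min with compound at room temperature; buffer-only wells were negative controls.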
POLI inh: blocks human DNA polymerase iota activity; Q9UNA4; Pol iota fluorescent replication assay, 10 min; Potency, µM (highest dose often 115 µM), for the others: at the top dose activity, negative = inhibition, hits mostly inhibitors; 390,000 tested, 1% active; AID 588590; also: potency is read from the fitted curve at half-maximal effect
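Pol iota at 10 nM preincubated 15 min with compounds at room temperature; reaction started with fluorescent substrate, 50 nM final. Fluorescence read kinetically at 0 and 10 min; buffer-only wells as negative control.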
PI5P4K alpha inh: PI5P4K alpha (human) kinase inhibition. PI5P4Kalpha enzyme, ADP-Glo luminescence, 60 min; hits give low values. max response, %. 330,000 tested, 1.2% active. AID 652105; active = max response of -50% or lower; inconclusive = between -30% and -50%; inactive = -30% or higher; also: value at the top dose of about 77 µM; % is scaled to controls: 0 for no effect and ±100 for the full control effect
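PI5P4Kalpha ADP-Glo assay; 5 microM ATP final; 60 min RT reaction; HEPES pH 7.4/EGTA/CHAPS, 5% DMSO; controls lacking substrate or enzyme; luminescent end-point.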
POLH inh: inhibitors of human DNA polymerase eta; Q9Y253; AID 588591; Potency, µM (doses to about 114 µM), without a hit: at the highest dose activity change, negative = inhibition, actives largely listed as inhibitors; recombinant Pol eta, fluorescent DNA replication assay; 390,000 tested, 1.2% active; also: potency is read from the fitted curve at half-maximal effect; % is scaled to controls: 0 for no effect and ±100 for the full control effect
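Fluorescent replication assay: 50 nM final substrate added after a 15 min room-temperature compound preincubation with 10 nM enzyme. Signal taken at 0 min and again at 10 min.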
WRN helicase inh: WRN helicase (human) inhibition. Q14191. 360,000 tested, 0.46% active. Potency, µM (highest dose often 114 µM), without a hit: at the highest dose activity change, negative = inhibition, actives largely listed as inhibitors. WRN helicase unwinding, fluorescent forked duplex, kinetic. AID 651768; also: potency is read from the fitted curve at half-maximal effect; % is scaled to controls: 0 for no effect and ±100 for the full control effect; nearly all actives have a fitted effect of over 55% in size
Target sequence (Q14191 whole entry, looked up): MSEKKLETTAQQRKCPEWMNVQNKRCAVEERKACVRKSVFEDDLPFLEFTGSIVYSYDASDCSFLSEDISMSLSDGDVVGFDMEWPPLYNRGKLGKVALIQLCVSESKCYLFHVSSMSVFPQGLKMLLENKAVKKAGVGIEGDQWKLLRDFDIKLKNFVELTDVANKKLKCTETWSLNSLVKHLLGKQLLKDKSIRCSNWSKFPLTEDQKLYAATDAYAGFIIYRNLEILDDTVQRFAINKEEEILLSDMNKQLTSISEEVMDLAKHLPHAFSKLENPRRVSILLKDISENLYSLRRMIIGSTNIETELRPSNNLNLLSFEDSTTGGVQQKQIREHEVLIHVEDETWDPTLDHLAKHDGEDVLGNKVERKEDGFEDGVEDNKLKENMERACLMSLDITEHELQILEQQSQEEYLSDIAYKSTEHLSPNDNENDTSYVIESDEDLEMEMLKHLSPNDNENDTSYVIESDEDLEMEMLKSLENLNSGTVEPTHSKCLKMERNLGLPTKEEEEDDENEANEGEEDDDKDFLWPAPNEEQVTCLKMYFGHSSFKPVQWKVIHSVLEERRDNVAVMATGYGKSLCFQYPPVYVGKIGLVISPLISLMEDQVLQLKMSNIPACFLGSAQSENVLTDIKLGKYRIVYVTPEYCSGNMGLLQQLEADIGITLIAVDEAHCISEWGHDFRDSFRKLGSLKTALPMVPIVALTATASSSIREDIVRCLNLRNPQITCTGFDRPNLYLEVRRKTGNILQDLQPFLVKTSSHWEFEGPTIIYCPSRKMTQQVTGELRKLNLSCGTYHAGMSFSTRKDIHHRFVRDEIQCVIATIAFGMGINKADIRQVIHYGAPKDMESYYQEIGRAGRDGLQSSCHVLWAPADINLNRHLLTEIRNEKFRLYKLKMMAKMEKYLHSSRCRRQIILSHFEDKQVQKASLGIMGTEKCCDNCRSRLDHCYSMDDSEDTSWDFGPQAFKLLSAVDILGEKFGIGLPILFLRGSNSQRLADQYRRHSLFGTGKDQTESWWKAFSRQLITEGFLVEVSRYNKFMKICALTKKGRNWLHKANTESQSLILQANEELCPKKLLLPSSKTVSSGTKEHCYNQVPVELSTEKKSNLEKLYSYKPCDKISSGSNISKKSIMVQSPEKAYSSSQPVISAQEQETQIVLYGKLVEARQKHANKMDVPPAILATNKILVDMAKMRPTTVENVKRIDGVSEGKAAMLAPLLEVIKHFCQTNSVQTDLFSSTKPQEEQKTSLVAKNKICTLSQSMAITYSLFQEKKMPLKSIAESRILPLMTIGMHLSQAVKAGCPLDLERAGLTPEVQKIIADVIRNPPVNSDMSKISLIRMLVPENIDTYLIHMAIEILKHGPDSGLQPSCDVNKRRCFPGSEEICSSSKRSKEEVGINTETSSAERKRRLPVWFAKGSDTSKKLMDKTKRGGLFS
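Screening of the MLSMR collection measured strand separation of a quenched forked DNA duplex (100 nM) by 20 nM WRN with 2 mM ATP, all final. Compounds were preincubated with enzyme 15 min at room temperature.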
POLB inh: blocks human DNA polymerase beta activity; Pol beta primer extension/strand displacement, fluorescence kinetic; Potency, µM (top dose mostly 114 µM), without a hit: at the top dose activity change, negative = inhibition, usual class: inhibitors; 340,000 tested, 1.3% active; also: potency is read from the fitted curve at half-maximal effect; % is scaled to controls: 0 for no effect and ±100 for the full control effect
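Pol beta (10 nM) was preincubated with compound for 15 min at room temperature. The reaction was then started with 50 nM substrate and read immediately and after a further 10 min at room temperature.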
* = called active by the depositor; ? = inconclusive; . = no result shown; ! = not active in a repeat; [ ] = remark or other dose. Unless noted, calls follow the shape of the dose curve; as a rule, active = well fitted curve in the direction sought with a large enough effect; inconclusive = small, poorly fitted or top-dose-only effect, or another doubt; inactive = no such curve, though single readings can be large; an effect the other way counts as inactive or inconclusive.

SMILES	Pol kappa inh	POLI inh	PI5P4K alpha inh	POLH inh	WRN helicase inh	POLB inh
O=C1NC(=O)C(=Cc2cc3c(cc2[N+](=O)[O-])OCO3)C(=O)N1	-5.1%	?	?	-8.4%	70.8µM*	-26.0%
CN(N=O)c1cc(O)ccc1O	?	11.2µM*	.	1.41µM*	.	1.26µM*
N=C(N)c1ccc(CS(=O)(=O)F)cc1	-8.8%[60.1 µM]	.	.	.	.	.
Cc1ccc(S(=O)(=O)Oc2ccccc2C=C2C(=O)NC(=O)NC2=O)cc1	.	.	?	-10.1%	1.3%	.
CCOc1ccc(C(=O)Nc2cccc(C(=O)OCc3cc(=O)n4nc(C5CC5)sc4n3)c2)cc1	-15.2%[60.1 µM]	9.5%	.	?	.	-15.2%
Cc1ccc(-c2nnc(C)c(N3CCCC3)n2)cc1	2.6%	48.0%	3.0	-19.9%	3.1%	-5.4%
O=c1c2ccccc2[se]n1-c1ccccc1	10.4%[60.1 µM]	?	-90.9*	-6.1%	-17.2%[11.6 µM]	3.16µM*!
Cc1ccc(-c2nc(N(C)C3CCN(C)CC3)c3ccccc3n2)cc1	-8.0%	?	.	1.2%	-12.2%	28.2µM*
N#C/C(=C\c1ccc(O)c(O)c1)C(N)=S	0.126µM*	.	.	.	.	.
COC(C)C(O)(C(=O)OC1=CCN2CC[C@H](O)[C@H]12)C(C)C (stereo not given in full)	-8.4%[19.4 µM]	.	.	.	.	.
C[N+]1([O-])[C@@H]2CC(OC(=O)[C@H](CO)c3ccccc3)C[C@H]1[C@@H]1O[C@@H]12 (stereo not given in full)	0.0%	14.2%	-59.3*	-18.0%	1.4%	.
ClC1=C(Cl)C(Cl)=C(Cl)C1=C/C=C/c1ccccc1	?	44.7µM*	-18.3	?	-5.8%[57.1 µM]	?
O=C1NC(=O)C(=Cc2ccc(-c3ccccc3[N+](=O)[O-])o2)C(=O)N1	-15.3%	?	0.0	-12.0%	?	3.5%
CC(=O)O[C@H]1CCC2C3CCC4=CC(=O)CCC4=C3C=C[C@@]21C (stereo not given in full)	-13.6%	28.2µM*	-6.4	-23.0%	-12.1%	5.1%
CCC(Oc1ccccc1OC)C(=O)Nc1ccc2c(c1)OCCO2 (stereo not given)	-1.2%	40.4%	-2.3	-14.0%	2.3%	-10.1%
CCCCOc1ccc(C(C)=O)cc1Cc1c(O)[nH]c(=S)[nH]c1=O	6.4%	-4.6%	-14.4	0.9%	4.7%	4.2%
COc1ccc(-c2nn3c(=O)cc(CN4CCN(S(=O)(=O)c5ccc(C)cc5)CC4)nc3s2)cc1	-2.5%[60.1 µM]	57.3%	.	-12.4%	.	2.6%
CCc1ccc(N2C(=O)NC(=O)/C(=C/c3cccn3CCOc3ccc(C)cc3)C2=O)cc1	-14.5%	?	-24.5	?	-1.8%	35.2%
COc1ccc2c(c1)NP(=S)(c1ccccc1)N2C (stereo not given)	2.1%	12.3%	2.6	-28.5%	-14.0%	.
[Cl-].[Cl-].[Hg+2]	-29.5%[60.1 µM]	.	.	.	.	.
CC(=O)N1CCN(c2ccc(OC[C@@H]3CO[C@@](Cn4ccnc4)(c4ccc(Cl)cc4Cl)O3)cc2)CC1	-13.7%	-16.3%	.	.	.	.
O=c1[nH]c(O)c(N=Nc2ccc(Cl)c(S(=O)(=O)Nc3ccccc3Cl)c2)c(=O)[nH]1	-4.7%	45.7%	?	-20.8%	-33.0%	.
CC(C)Cc1[nH]c(=O)c(C#N)c2c1CCC2	-3.4%	3.4%	4.1	-0.2%	7.3%	5.4%
CN1CCN(C(=O)COc2ccc(S(=O)(=O)Nc3ccc(F)cc3)cc2)CC1	0.5%	53.0%	0.3	-5.9%	9.8%	8.7%
O=C(N/N=C/C1C(=O)NC(=S)N(c2ccccc2)C1=O)c1cc(Br)c(O)c(Br)c1 (stereo not given)	?	?	-95.6*	?	79.4µM*	?
SMILES	Pol kappa inh	POLI inh	PI5P4K alpha inh	POLH inh	WRN helicase inh	POLB inh
Cn1cccc1/C=C1/C(=O)NC(=O)N(Cc2ccc(F)cc2)C1=O	70.8µM*	39.8µM*	-65.4*	79.4µM*	?	1.4%
O=[N+]([O-])c1ccc([As](=O)(O)O)cc1	-0.5%[19.4 µM]	.	.	.	.	.
O=C1NC(=O)N(c2ccccc2)C(=O)/C1=C\C=C\c1ccccc1	-11.4%	?	?	?	31.6µM*	?
CCCSP(=S)(OCC)Oc1ccc(Cl)cc1Cl (stereo not given)	11.1%[60.1 µM]	.	.	.	.	.
CC(C)=CCCC1(C)C=Cc2c(O)c3c(c(CC=C(C)C)c2O1)OC12C(=CC4CC1C(C)(C)OC2(C/C=C(/C)C(=O)O)C4=O)C3=O (stereo not given)	22.4µM*	.	.	.	.	.
CC(C)=CCCC1(C)C=Cc2c(O)c3c(c(CC=C(C)C)c2O1)OC12C(=CC4CC1C(C)(C)OC2(C/C=C(/C)C(=O)O)C4O)C3=O (stereo not given)	25.1µM*	.	.	.	.	.
CN(C)c1ccc(C=C2C(=O)NC(=O)NC2=O)cc1[N+](=O)[O-]	-7.3%	28.5%	?	3.9%	?	-5.2%
O=[N+]([O-])c1cccc(O)c1	1.3%	-12.7%	1.5	-13.3%	-6.1%	.
Cc1ccc(/C=C2\C(=O)NC(=O)N(CC3CCCO3)C2=O)s1 (stereo not given)	-23.2%	?	?	-18.2%	-19.6%	?
CC(C)CC1C(=O)N2CCC[C@H]2[C@]2(O)O[C@](NC(=O)[C@@H]3C=C4c5cccc6[nH]c(Br)c(c56)C[C@H]4N(C)C3)(C(C)C)C(=O)N12 (stereo not given in full)	-13.4%	20.3%	.	.	.	.
CCOC(=O)c1c(/N=C/C2C(=O)NC(=S)NC2=O)sc2c1CCC2	-23.4%	40.7%	-78.5*	1.2%	56.2µM*	1.5%
Cc1ccc(Cl)cc1Nc1nn2c(=O)c3ccc(C(=O)NCc4cccs4)cc3nc2s1	-6.3%[60.1 µM]	?	.	?	.	8.91µM*
O=C1NC(=O)N(c2cccc(Br)c2)C(=O)/C1=C/c1ccsc1	-25.9%	?	-64.5*	-8.2%	-33.5%	-22.9%
O=c1[nH]c(=O)n(CCC2=CCCCC2)c(O)c1/C=N/Nc1ccccc1	-9.6%	-12.5%	-1.6	?	-10.8%	1.7%
CCCCn1c(O)c(/C=N/NC(=O)c2ccncc2)c(=O)[nH]c1=O	-10.3%	22.4%	-65.4*	-10.4%	-19.0%	-7.4%
COC(=O)COc1ccc(/C=C2\C(=O)NC(=S)N(c3ccc(C)cc3)C2=O)cc1OC	8.5%[60.1 µM]	?	-53.5*	-10.7%	0.2%	-2.9%
O=c1cc(-c2ccc(O)cc2)oc2c(C3O[C@H](CO)[C@@H](O)[C@H](O)[C@H]3O)c(O)cc(O)c12 (stereo not given in full)	?	?	-72.9*	?	-11.1%	.
CN1C(=O)/C(=C\c2ccc(N3CCCCCC3)cc2)C(=O)NC1=S	-14.9%	-9.9%	-55.9*	-11.3%	-16.9%	-28.7%
CN1C(=O)C(=Cc2ccccc2Oc2ccc(Cl)c(F)c2)C(=O)N(C)C1=O	-16.7%	-3.7%	-52.2*	?	50.1µM*	19.0%
